Several values for one entry are separate records, joined by “and”; a condition that tells them apart may be missing. Equal values may be shown once. Inconclusive results are not listed. Entries that show only a call come without a potency. More than one record can exist for a structure, and the calls need not agree. Activity calls are given as the source filed them. Unless noted, the call rests on the fitted dose curve.
System: thyroid hormone receptor (rat, GH3 cells)
Assay: qHTS assay to identify small molecule agonists of the thyroid receptor (TR) signaling pathway (AID 743066)
Conditions: GH3.TRE-Luc cells, TR agonist luciferase, 24 h; series mostly up to 83.9 µM; activation: at the top concentration
In the case of `O=S(=O)(O)c1cc(S(=O)(=O)O)c2c(N=Nc3ccccc3)c(O)ccc2c1`, the outcome was “inactive”. With `Clc1ccc(Cl)c(Cl)c1Cl` the outcome was “inactive”. For `COC(=O)Nc1nc2ccc(Sc3ccccc3)cc2[nH]1`, the outcome was “inactive”. For `CN(C)c1cccc(O)c1`, the outcome was “inactive”. With `CC1=CC[C@H]2C[C@@H]1C2(C)C` the outcome was “inactive”. In the case of `COC(=O)c1ccc(C(=O)OC)cc1`, the outcome was “inactive”. For `O=[N+]([O-])C(CO)(CO)CO`, the outcome was “inactive”. With `CC(C)(C)C1CCC(O)CC1` (stereo unspecified) the outcome was “inactive”. For `O=C(c1ccc(O)cc1)c1ccc(O)cc1O`, the “activation” value was 7.02% [at 95.2 µM] (inactive). For `c1ccc2[nH]cnc2c1`, the outcome was “inactive”. With `O=C1CCCCC1` the outcome was “inactive”. In the case of `CCCCCCCCCCC=CC1CC(=O)OC1=O` (stereo unspecified), the outcome was “inactive”. In the case of `C=C1CC[C@H](O)CC1=C/C=C1\CCC[C@]2(C)[C@@H]([C@H](C)/C=C/[C@H](C)C(C)C)CC[C@@H]12`, the “activation” value was -10.1% (inactive). In the case of `CCOC(=O)[C@H](CCc1ccccc1)N[C@@H](C)C(=O)N1Cc2ccccc2C[C@H]1C(=O)O`, the outcome was “inactive”. With `CC#C[C@]1(O)CC[C@H]2[C@@H]3CCC4=CC(=O)CCC4=C3[C@@H](c3ccc(N(C)C)cc3)C[C@@]21C` the “activation” value was -8.51% (inactive). For `C=C(C)C(=O)OCCC[Si](OC)(OC)OC`, the outcome was “inactive”. With `CCCCOCCOCCOC(=O)CCCCC(=O)OCCOCCOCCCC` the outcome was “inactive”. For `CCCCCCCCCCCCN`, the outcome was “inactive”. In the case of `CCCCC(CC)COC(C)=O` (stereo unspecified), the outcome was “inactive”. With `O=C(Cl)c1c(Cl)c(Cl)c(C(=O)Cl)c(Cl)c1Cl` the outcome was “inactive”. With `O=C(Oc1ccccc1)c1ccc(O)cc1` the outcome was “inactive”. With `O=[N+]([O-])c1cccc(Cl)c1` the outcome was “inactive”. For `Cc1cc(NS(=O)(=O)c2ccc(N)cc2)no1`, the outcome was “inactive”. With `Cc1cc(O)cc(C)c1Cl` the outcome was “inactive”. With `Cc1cc(O)c2c(c1)C(=O)c1cc(O)cc(O)c1C2=O` the outcome was “inactive”. With `CC1COc2ccccc2N1C(=O)C(Cl)Cl` (stereo unspecified) the outcome was “inactive”. For `CC(=O)CCc1ccccc1`, the outcome was “inactive”. For `O=[N+]([O-])c1cc(N(CCO)CCO)ccc1NCCO`, the outcome was “inactive”. With `O=S(=O)(Oc1ccc(Cl)cc1Cl)c1ccccc1` the outcome was “inactive”. With `Cc1ccc(N)c(S(=O)(=O)O)c1` the outcome was “inactive”. For `NC(=O)NNc1ccccc1`, the outcome was “inactive”. With `CCCCC/C=C\C/C=C\CCCCCCCC(=O)OC` the outcome was “inactive”. In the case of `CC1=C(CC(=O)O)c2cc(F)ccc2/C1=C\c1ccc(S(C)=O)cc1` (stereo unspecified), the outcome was “inactive”. For `CC(C)NCC(O)COc1cccc2ccccc12` (stereo unspecified), the outcome was “inactive”.

Target: Estrogen receptor (Homo sapiens) (UniProt P03372)
Sequence (P03372 whole entry, looked up): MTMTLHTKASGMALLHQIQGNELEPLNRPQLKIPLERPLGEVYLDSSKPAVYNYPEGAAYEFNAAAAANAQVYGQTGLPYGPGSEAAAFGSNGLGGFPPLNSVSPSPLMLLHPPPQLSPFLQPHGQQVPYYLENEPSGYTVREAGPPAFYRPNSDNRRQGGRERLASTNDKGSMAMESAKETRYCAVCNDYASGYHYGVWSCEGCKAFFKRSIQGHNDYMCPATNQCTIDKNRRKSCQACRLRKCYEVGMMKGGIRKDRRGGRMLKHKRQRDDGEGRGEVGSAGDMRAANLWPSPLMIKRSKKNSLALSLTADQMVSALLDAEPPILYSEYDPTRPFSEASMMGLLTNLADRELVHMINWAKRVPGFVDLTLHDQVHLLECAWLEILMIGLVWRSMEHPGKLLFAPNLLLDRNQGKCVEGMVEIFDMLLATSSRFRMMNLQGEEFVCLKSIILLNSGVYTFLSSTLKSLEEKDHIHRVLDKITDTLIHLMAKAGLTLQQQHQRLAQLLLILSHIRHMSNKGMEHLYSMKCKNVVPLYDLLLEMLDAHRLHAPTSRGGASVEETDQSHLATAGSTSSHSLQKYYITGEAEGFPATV
Assay: qHTS assay to identify small molecule antagonists of the estrogen receptor alpha (ER-alpha) signaling pathway (AID 743069; active means well fitted curve in the direction sought with a large enough effect in the signal ratio in the repeat runs, not every such curve was filed as active; the % refers to the signal ratio)
Conditions: HEK293 ER-alpha-UAS-bla, beta-lactamase ratio, antagonist mode; series mostly up to 69.4 µM; activity, negative = inhibition: at the top concentration
Procedure, shortened: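 Screening used a UAS-driven beta-lactamase reporter integrated into HEK293 cells expressing ER-alpha, stimulated with 17beta-estradiol alongside test compounds over 18 hr at 37C; signal came from LiveBLAzer B/G FRET fluorescence.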
With `CCCCCCOC(C)=O` the Potency was “inactive”. With `O=S(=O)(O)c1cc(S(=O)(=O)O)c2c(N=Nc3ccccc3)c(O)ccc2c1` the Potency was “inactive”. For `CC1=CC[C@H]2C[C@@H]1C2(C)C`, the Potency was “inactive”. For `COC(=O)c1ccc(C(=O)OC)cc1`, the Potency was “inactive”. For `O=[N+]([O-])C(CO)(CO)CO`, the Potency was “inactive”. With `CC(C)(C)C1CCC(O)CC1` (stereo unspecified) the Potency was “inactive”. For `O=C1CCCCC1`, the Potency was “inactive”. With `CCOC(=O)[C@H](CCc1ccccc1)N[C@@H](C)C(=O)N1Cc2ccccc2C[C@H]1C(=O)O` the Potency was “inactive”. With `C=C(C)C(=O)OCCC[Si](OC)(OC)OC` the Potency was “inactive”. For `CCCCOCCOCCOC(=O)CCCCC(=O)OCCOCCOCCCC`, the Potency was “inactive”. In the case of `O=C(Cl)c1c(Cl)c(Cl)c(C(=O)Cl)c(Cl)c1Cl`, the Potency was “inactive”. With `O=[N+]([O-])c1cccc(Cl)c1` the Potency was “inactive”. For `O=c1c(-c2ccc(O)cc2)coc2cc(O)ccc12`, the “activity, negative = inhibition” value was -27.4% (inactive). With `Cc1cc(O)c2c(c1)C(=O)c1cc(O)cc(O)c1C2=O` the Potency was “inactive”. In the case of `CC1COc2ccccc2N1C(=O)C(Cl)Cl` (stereo unspecified), the “activity, negative = inhibition” value was -13.4% (inactive). In the case of `CCC(=O)O`, the Potency was “inactive”. For `O=[N+]([O-])c1cc(N(CCO)CCO)ccc1NCCO`, the “activity, negative = inhibition” value was 23.8% (inactive). With `O=S(=O)(Oc1ccc(Cl)cc1Cl)c1ccccc1` the “activity, negative = inhibition” value was 17.2% [at 79.1 µM] (inactive). For `CCCCC/C=C\C/C=C\CCCCCCCC(=O)OC`, the “activity, negative = inhibition” value was -9.88% (inactive). For `CCOC(=O)/C=C\C(=O)OCC`, the Potency was “inactive”.

System: not listed separately
Assay: qHTS assay to identify small molecule antagonists of the estrogen receptor alpha (ER-alpha) signaling pathway - cell viability counter screen (AID 743074); further: nearly all actives have a fitted effect of over 45% in size; further: potency means the concentration at half of the fitted maximal effect
Conditions: ERalpha-bla HEK293 viability, CellTiter-Glo luminescence, 18 h; series mostly up to 69.4 µM; activity, negative = cytotoxicity: at the top concentration
For `CCCCCCOC(C)=O`, the Potency was “inactive”. In the case of `CC(=O)[C@@]1(O)CC[C@H]2[C@@H]3CCC4=CC(=O)CC[C@]4(C)[C@H]3CC[C@@]21C`, the Potency was “inactive”. With `O=S(=O)(O)c1cc(S(=O)(=O)O)c2c(N=Nc3ccccc3)c(O)ccc2c1` the “activity, negative = cytotoxicity” value was -14.6% [at 79.1 µM] (inactive). In the case of `Clc1ccc(Cl)c(Cl)c1Cl`, the Potency was “inactive”. In the case of `COC(=O)Nc1nc2ccc(Sc3ccccc3)cc2[nH]1`, the “activity, negative = cytotoxicity” value was 17.5% (inactive). For `CN(C)c1cccc(O)c1`, the Potency was “inactive”. For `CC1=CC[C@H]2C[C@@H]1C2(C)C`, the Potency was “inactive”. In the case of `COC(=O)c1ccc(C(=O)OC)cc1`, the “activity, negative = cytotoxicity” value was 7.04% (inactive). With `O=[N+]([O-])C(CO)(CO)CO` the “activity, negative = cytotoxicity” value was 17% (inactive). With `CC(C)(C)C1CCC(O)CC1` (stereo unspecified) the “activity, negative = cytotoxicity” value was 10.5% (inactive). In the case of `O=C(c1ccc(O)cc1)c1ccc(O)cc1O`, the Potency was “inactive”. With `c1ccc2[nH]cnc2c1` the “activity, negative = cytotoxicity” value was -7.53% (inactive). For `CCCCCCCCCCC=CC1CC(=O)OC1=O` (stereo unspecified), the “activity, negative = cytotoxicity” value was 27.5% (inactive). In the case of `C=C1CC[C@H](O)CC1=C/C=C1\CCC[C@]2(C)[C@@H]([C@H](C)/C=C/[C@H](C)C(C)C)CC[C@@H]12`, the Potency was 54.5 µM (active) and 54.9 µM (active). With `CCOC(=O)[C@H](CCc1ccccc1)N[C@@H](C)C(=O)N1Cc2ccccc2C[C@H]1C(=O)O` the Potency was “inactive”. With `CC#C[C@]1(O)CC[C@H]2[C@@H]3CCC4=CC(=O)CCC4=C3[C@@H](c3ccc(N(C)C)cc3)C[C@@]21C` the Potency was “inactive”. For `C=C(C)C(=O)OCCC[Si](OC)(OC)OC`, the Potency was “inactive”. For `CCCCOCCOCCOC(=O)CCCCC(=O)OCCOCCOCCCC`, the Potency was “inactive”. For `CCCCCCCCCCCCN`, the Potency was “inactive and 54.9 µM (active)”. For `CCCCC(CC)COC(C)=O` (stereo unspecified), the “activity, negative = cytotoxicity” value was 28% (inactive). For `O=C(Cl)c1c(Cl)c(Cl)c(C(=O)Cl)c(Cl)c1Cl`, the Potency was “inactive”. For `O=C(Oc1ccccc1)c1ccc(O)cc1`, the Potency was “inactive”. With `O=[N+]([O-])c1cccc(Cl)c1` the “activity, negative = cytotoxicity” value was 16.9% (inactive). In the case of `Cc1cc(NS(=O)(=O)c2ccc(N)cc2)no1`, the “activity, negative = cytotoxicity” value was 27.8% (inactive). For `Cc1cc(O)cc(C)c1Cl`, the “activity, negative = cytotoxicity” value was 6.09% (inactive). With `Cc1cc(O)c2c(c1)C(=O)c1cc(O)cc(O)c1C2=O` the Potency was “inactive”. In the case of `CC1COc2ccccc2N1C(=O)C(Cl)Cl` (stereo unspecified), the “activity, negative = cytotoxicity” value was 16.8% (inactive). In the case of `CCC(=O)O`, the Potency was “inactive”. In the case of `CC(=O)CCc1ccccc1`, the “activity, negative = cytotoxicity” value was 9.38% [at 79.1 µM] (inactive). In the case of `O=[N+]([O-])c1cc(N(CCO)CCO)ccc1NCCO`, the “activity, negative = cytotoxicity” value was -11.8% (inactive). In the case of `O=S(=O)(Oc1ccc(Cl)cc1Cl)c1ccccc1`, the “activity, negative = cytotoxicity” value was -9.26% [at 79.1 µM] (inactive). For `Cc1ccc(N)c(S(=O)(=O)O)c1`, the Potency was “inactive”. In the case of `NC(=O)NNc1ccccc1`, the Potency was “inactive”. In the case of `CCCCC/C=C\C/C=C\CCCCCCCC(=O)OC`, the “activity, negative = cytotoxicity” value was -5.54% (inactive). For `CCOC(=O)/C=C\C(=O)OCC`, the Potency was “inactive”. With `CC1=C(CC(=O)O)c2cc(F)ccc2/C1=C\c1ccc(S(C)=O)cc1` (stereo unspecified) the Potency was “inactive”. With `CC(C)NCC(O)COc1cccc2ccccc12` (stereo unspecified) the “activity, negative = cytotoxicity” value was -26.7% [at 79.1 µM] (inactive).

Source: PubChem BioAssay (Tox21)
